From PubChem BioAssay
This is a sample that favours compounds with a hit; in the whole collection about 9.5% have one here.
Pf growth 48h = P. falciparum growth inhibition at 48 hours (one generation). P. falciparum luciferase growth in erythrocytes, 48 h. hit rate 5.9% among 310,000. Potency, µM (top dose mostly 28.7 µM), usual class: inhibitors. AID 504832; active = well fitted inhibition curve with a large enough effect; inconclusive = small, poorly fitted or top-dose-only effect, or another doubt; inactive = no such curve, though single readings can be large or run the other way
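Read-out is firefly luciferase luminescence from an integrated reporter in P. falciparum, so falling signal marks reduced parasite growth. Infected erythrocytes were at 2% hematocrit and 0.1% parasitemia (final) in Albumax-supplemented RPMI 1640.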
RE007 growth inh = less growth of the S. pombe RE007 Vpr strain. S. pombe RE007 Vpr strain, BacTiter-Glo ATP luminescence, 24 h. Potency, µM (titrated, usually from 92.2 µM), actives largely listed as inhibitors. hit rate 0.21% among 360,000. AID 651644; active = well fitted falling curve with a large enough effect; inconclusive = small, poorly fitted or top-dose-only effect; inactive = no such curve, though single readings can be large or run the other way; note: nearly all actives have a fitted effect of over 50% in size
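Fission yeast RE007 carrying one integrated HIV-1 vpr copy, seeded at OD 0.01 in PMG+AL medium with 23 nL pinned compound. Grown 24 h at 30 degrees; viability read by BacTiter-Glo luminescence after 5 min.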
Pf growth 96h = P. falciparum growth inhibition at 96 hours | Potency, µM (highest dose often 28.7 µM), usual class: inhibitors | P. falciparum luciferase reporter growth, 96 h | hit rate 6.9% among 320,000; active = well fitted inhibition curve with a large enough effect; inconclusive = small, poorly fitted or top-dose-only effect, or another doubt; inactive = no such curve, though single readings can be large or run the other way
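P. falciparum expressing integrated firefly luciferase grown in erythrocytes (2% hematocrit, 0.05% parasitemia final) with compounds for 96 hours at 37 C, 5% CO2. Growth inhibition read as loss of luminescence after adding luciferase detection reagent.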
NS1 function inh = influenza NS1 inhibition | AID 2326 | hit rate 0.4% among 270,000 | Potency, µM (series often up to 46.1 µM); note: actives are rising curves; nearly all actives have a fitted effect of over 50% in size
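Recovery from NS1-induced slow growth read by OD600 in budding yeast switched to galactose assay medium (pH 6.0, -URA) at 1:100 dilution. Compound 23 nl per well; the matching strain lacking NS1 serves as control.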
SARS PLP yeast = SARS-CoV PLP inhibition in yeast; S. cerevisiae expressing SARS-CoV PLpro, growth rescue; Potency, µM (titrated, usually from 32.9 µM), most hits filed as activators; hit rate 0.19% among 330,000; note: nearly all actives have a fitted effect of over 55% in size
Of the large screens only hits and unclear results are named; the others gave an inactive call. Unless noted, calls come from the whole dose curve.

CCOC(=O)/C(C)=N/Nc1nc(-c2ccc(NC(C)=O)cc2)cs1	Pf growth 48h inconclusive, Pf growth 96h 10µM
CCOc1ccc(S(=O)(=O)c2cn(C)c3cc(OC)c(OC)cc3c2=O)cc1	none
COCCNC(=O)C1(C)CCCN(Cc2csc3ccccc23)C1 (configuration not stated)	none (no result: Pf growth 48h, Pf growth 96h, NS1 function inh, SARS PLP yeast)
C=CC(=O)NCCCc1cc(C(C)(C)C)c(O)c(C(C)(C)C)c1	Pf growth 48h 11.7µM
COc1ccc(CCNC(=O)c2cc3c(=O)n4ccccc4nc3n(C3CCCCC3)c2=N)cc1	Pf growth 48h inconclusive, Pf growth 96h 4.1µM
CC(=O)Oc1ccc(C(=O)NC(C)CCc2ccccc2)cc1 (configuration not stated)	none
CC(C)N1CCc2c(sc(NC(=O)c3ccco3)c2C(N)=O)C1	Pf growth 48h 0.47µM, Pf growth 96h inconclusive
Cc1ccc(CNC(=O)C2CCN(S(=O)(=O)c3ccc4c(c3)CC(C)N4C(=O)C3CC3)CC2)cc1 (configuration not stated)	none
COc1ccccc1CNC(=O)c1cc2c(C)nn(Cc3ccc(F)cc3)c2s1	Pf growth 48h inconclusive, Pf growth 96h 11.7µM
COc1ccc(-c2c(C(F)(F)F)oc3c(CN4CCN(C)CC4)c(O)ccc3c2=O)cc1	Pf growth 48h 3.3µM, Pf growth 96h inconclusive
COc1ccc(CNC(=O)C2CCN(S(=O)(=O)c3ccc4c(c3)CC(C)N4C(=O)C3CC3)CC2)cc1 (configuration not stated)	Pf growth 48h inconclusive, Pf growth 96h 15µM
Cc1cccc(NC(=S)NN(Cc2ccccc2)c2ccccc2)c1C	Pf growth 96h 4.1µM (no result: Pf growth 48h)
COc1ccc(N(CC(=O)Nc2ccccc2C)S(=O)(=O)c2c(C)[nH]c(=O)[nH]c2=O)cc1	none
Cc1cc(N=Nc2ccc(C)c(N=Nc3cc(C)c(N)cc3N)c2)c(N)cc1N	none
Cc1ccc(N2C(=O)C3CC(c4ccccc4)=C4C5C=CC(C6C(=O)N(c7ccc(C)cc7C)C(=O)C56)C4C3C2=O)c(C)c1 (configuration not stated)	Pf growth 48h 2.08µM, NS1 function inh inconclusive (no result: Pf growth 96h)
O=C(NCCCNC(=O)c1ccc(-c2cccc(Cl)c2)o1)c1cnccn1	Pf growth 48h inconclusive
COc1cc(CN2C[C@@H](CO)O[C@@H](n3cnc4c(Nc5ccccc5)ncnc43)C2)cc(OC)c1OC	none (no result: Pf growth 48h, Pf growth 96h, NS1 function inh, SARS PLP yeast)
COc1ccc2c(c1)C(C)CC(C)(C)N2C(=O)CSc1nc2ccccc2s1 (configuration not stated)	Pf growth 48h inconclusive, Pf growth 96h 10µM
O=C(Nc1nc2n(n1)C(c1ccc(F)cc1)CC(c1ccccc1)N2)c1ccco1 (configuration not stated)	Pf growth 96h inconclusive
Cc1cccc(NC(=S)NC(NC(=O)c2ccco2)C(Cl)(Cl)Cl)c1 (configuration not stated)	Pf growth 48h 13µM (no result: Pf growth 96h)
CCCS(=O)(=O)N1CCC(C(=O)N2CCN(C(=O)OCC)CC2)CC1	none
CCS(=O)(=O)N1CCC(C(=O)Oc2ccc(Cl)cc2)CC1	none
O=C1CSC(c2ccccn2)N1c1ccc(C(F)(F)F)cc1 (configuration not stated)	Pf growth 48h 2.9µM, Pf growth 96h inconclusive
COc1ccc(-c2coc3c(C(=O)Nc4cccnc4)cccc23)c(C)c1	none (no result: Pf growth 48h, Pf growth 96h, NS1 function inh, SARS PLP yeast)
O=C(COC(=O)c1cncc(Br)c1)NC1CCCCCC1	Pf growth 48h 3.29µM
CCn1ccnc1CN1CCC(n2nccc2NC(=O)CCc2ccccc2)CC1	Pf growth 96h 8.28µM
CC[C@@]12C(=O)N(c3ccc(OC)cc3)C(=O)N1[C@H](c1cccc(C)c1)[C@@H]1C(=O)N(Cc3ccccc3)C(=O)[C@@H]12	Pf growth 48h inconclusive, Pf growth 96h 13µM
Cn1c(NN)nc2c1c(=O)n(Cc1ccccc1)c(=O)n2C	Pf growth 48h 11.7µM
Cn1c2ccccc2c2c(C(=O)NCC3CCCO3)cn(C3CCCC3)c(=O)c21 (configuration not stated)	Pf growth 48h inconclusive, Pf growth 96h 4.15µM
N=c1c2c(ncn1Cc1ccco1)Oc1c(ccc3ccccc13)C2c1ccccc1 (configuration not stated)	Pf growth 48h 15µM, Pf growth 96h inconclusive, NS1 function inh inconclusive
CCOC(=O)N/N=C/c1ccc(N(CC)CC)cc1O	Pf growth 48h inconclusive, Pf growth 96h 4.1µM
